Measured values published in PubChem BioAssay (NCATS).
Inconclusive results are not listed. Activity calls are given as the source filed them. The call rests on the fitted dose curve; in most records, active means well fitted activation curve with a large enough effect in the main read-out, with a control signal flat (not every such curve was filed as active); inconclusive means small, poorly fitted or top-dose-only effect, or effect the other way, or a change in a side signal; inactive means flat fitted curve, though single readings scatter. Residues, ends and D or L forms follow the SMILES beside them.

Target: 3',5'-cyclic-AMP phosphodiesterase 4B (Homo sapiens) (UniProt Q07343)
Experiment: qHTS Assay for Inhibitors of PDE-IV (AID 607); further: % of control where 0% means no effect
Details: HEK293 ACTOne CNG channel cells, membrane potential fluorescence; series mostly up to 22.9 µM; activation (PDE inhibition): at the top concentration
From the text: NIH Chemical Genomics Center [NCGC]
NIH Molecular Libraries Screening Centers Network [MLSCN]
The cyclic nucleotide phosphodiesterases (PDEs) are proteins that catalyze hydrolysis of 3', 5'-cyclic nucleotides, such as cyclic adenosine monophosphate (cAMP) and cyclic guanosine monophosphate (cGMP), to their corresponding 5'-nucleotide monophosphates. These enzymes play an important role in controlling cellular concentrations of cyclic nucleotides and have a central role in a variety of intracellular signaling events. cAMP PDEs are emerging as a promising class of drug targets in asthma and cardiovascular disease therapeutic areas.
There are no commercially available cell-based screening assays for PDE inhibitors: currently biochemical assays are done using pure substrates (cAMP or cGMP) and purified recombinant PDE enzymes. As with other biochemical screens on intracellular targets, false positives and false negatives may result from issues involving cell membrane permeability, cellular metabolism, and the like.
Here we report the development of a cell-based screening assay for cAMP phosphodiesterase (PDE) inhibitors. The assay is based on the BD ACTOne# technology (BD Biosciences) which utilizes a modified cyclic nucleotide-gated channel (CNG) to monitor intracellular cAMP changes in live cells. The CNG channel is localized on the plasma membrane, and opens when the intracellular cAMP level increases, resulting in ion flux and cell membrane depolarization. The influx of cations through the CNG channel can be quantified using membrane potential (MP) dyes. We modified the BD ACTOne technology to allow the detection of PDE inhibitors, and performed an inhibitor screen for PDE-IV, which is expressed endogenously in HEK293 cells. We optimized this assay in homogeneous 1536-well plate assay format for high throughput screening.
NCGC Assay Protocol Summary:
The medium contained 10% FBS (Invitrogen), 2 mM L-glutamine, and 250 ug/ml G418 (Cellgro) and 1 ug/ml puromycin (Clontech). ACTOneTM parental cells (BD Biosciences) were maintained in the same medium without puromycin.
The activity of the CNG channel was measured by BD ACTOneTM membrane potential dye kit (BD Biosciences). Forskolin, a positive control for cAMP activation and RO 20-1724, a PDE inhibitor, were both purchased from Sigma and solublized in DMSO.
Sequence,Parameter,Value,Description
1,Reagent,3 uL,1000 cells/well 1536 TC treated Black plate
3,Compound,0.5 uL,Kalypsys dispense RO 20-1724 100 uM final [A]
4,Reagent,3 uL,BD membrane potential dye
6,Compound,23 nL,Final concentration was 0.7nM to 22.9uM
8,Detector,EX 535 / EM 590 [B],Envision
Footnotes: [A] The stock 2 mM RO 20-1724 PDE inhibitor was made in 10 % DMSO. Parental cell line received 10 uM forskolin + 100 uM RO. [B] Envsion settings: Bottom Excitation 535/20 nm top emission 590/20, gain of 150 and 5 flashes per well.
Keywords: PDE, PDE-IV, cytotoxicity, flourescence, MLSMR, MLSCN, NIH Roadmap, qHTS, NCGC

Sequence of 3',5'-cyclic-AMP phosphodiesterase 4B (Homo sapiens) (Q07343 whole entry, looked up): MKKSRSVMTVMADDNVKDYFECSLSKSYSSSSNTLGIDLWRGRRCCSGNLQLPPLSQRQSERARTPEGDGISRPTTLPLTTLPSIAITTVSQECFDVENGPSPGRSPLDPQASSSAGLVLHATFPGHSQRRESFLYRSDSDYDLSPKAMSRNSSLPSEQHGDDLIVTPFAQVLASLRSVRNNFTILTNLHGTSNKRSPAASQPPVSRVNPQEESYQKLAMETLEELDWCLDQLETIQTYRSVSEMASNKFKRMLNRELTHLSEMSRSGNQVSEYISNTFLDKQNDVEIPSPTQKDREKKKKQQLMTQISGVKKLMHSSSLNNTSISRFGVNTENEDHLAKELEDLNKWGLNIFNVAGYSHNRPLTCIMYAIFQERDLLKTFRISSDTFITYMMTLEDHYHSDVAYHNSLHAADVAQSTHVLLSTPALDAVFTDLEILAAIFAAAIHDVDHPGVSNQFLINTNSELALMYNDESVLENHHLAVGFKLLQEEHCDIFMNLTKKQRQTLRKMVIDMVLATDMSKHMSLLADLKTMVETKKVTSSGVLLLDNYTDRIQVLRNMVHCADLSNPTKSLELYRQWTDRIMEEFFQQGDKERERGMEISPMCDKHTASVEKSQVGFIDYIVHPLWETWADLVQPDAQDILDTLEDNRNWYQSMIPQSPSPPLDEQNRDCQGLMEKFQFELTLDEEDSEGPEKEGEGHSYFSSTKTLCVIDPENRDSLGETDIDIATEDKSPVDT

Compound	activation (PDE inhibition)	Potency
c1ccc2c(c1)-c1ccccc1C2N1CC2CCC(CC2)C1	-19.6% (inactive)	–
c1c[nH]c(CN2CCN(Cc3ncc[nH]3)CC2)n1	11.2% (inactive)	–
C/C(=N\[N+](C)(C)C)c1ccc(C)c(C)c1	0.642% (inactive)	–
CC[C@H](C)[C@@H]1O[C@]2(CC[C@@H]1C)C[C@H]1C[C@H](CC=C(C)[C@@H](O[C@H]3C[C@H](OC)[C@H](O[C@H]4C[C@H](OC)[C@H](O)[C@H](C)O4)[C@H](C)O3)[C@@H](C)C=CC=C3CO[C@@H]4[C@@H](O)C(C)=C[C@H](C(=O)O1)[C@@]34O)O2	13.6% (inactive)	–
COc1cc(N=C(N)N=C(N)N)c2ncccc2c1	-0.672% (inactive)	–
CSC1(SC2=NCCN2)SC2(NCCN2)S1	-0.543% (inactive)	–
Cc1nc2ccccc2nc1-c1ccc(N=[N+]([O-])c2ccc(-c3nc4ccccc4nc3C)cc2)cc1	11.9% (inactive)	–
c1ccc(C[C@@H](Nc2cccnc2)c2ccccc2)cc1	12.9% (inactive)	–
Cc1ccc2c(c1)N[C@H](c1ccc(C(=O)O)cc1)c1cccn1-2	7.35% (inactive)	–
O=c1[nH]c(=S)c2[nH]c(=O)n(-c3ccccc3)c2[nH]1	-1.3% (inactive)	–
Cc1[nH]c(C)c(CN(C)C)c1CN(C)C	0.696% (inactive)	–
CN(C)c1ccc(-c2cc(NCc3ccccc3)ncn2)cc1	7.23% (inactive)	–
O=c1c(-c2ccc(F)cc2)nc2cnc(Oc3ccccc3)nc2n1C[C@H]1CCCO1	-3.72% (inactive)	–
CC(C)[C@@H](C)/C=C\[C@@H](C)[C@@H]1CC[C@H]2C3=CC=C4C[C@@H](O)CC[C@]4(C)[C@H]3CC[C@]21C	3.28% (inactive)	–
N[C@H](CO)C(=O)NCC(=O)O (HELM PEPTIDE1{[dS].G}$$$$V2.0)	-0.599% (inactive)	–
C[N+](C)(C)c1ncnc2c1ncn2[C@@H]1C[C@H](O)[C@@H](CO)O1	-3.43% (inactive)	–
NCCNC(=S)S	-5.28% (inactive)	–
O=C(O)[C@H]1CCCC[C@@H]1C(=O)Nc1nc2ccccc2[nH]1	2.1% (inactive)	–
NC(N)=NC[C@H](N)C(=O)O	-5.61% (inactive)	–
N#CC(C#N)=NNc1ccc2cn[nH]c2c1	2.08% (inactive)	–

Compound	activation (PDE inhibition)	Potency
C[C@@]1(C(=O)O)CCC[C@@H]1C(=O)O	-4.81% (inactive)	–
CN(C)CCNc1ccccn1	6.51% (inactive)	–
NN(CC(=O)O)CC(=O)O	1.97% (inactive)	–
Cn1c(=O)c2c(nc(Cc3ccccc3)n2CC(=O)O)n(C)c1=O	-3.96% (inactive)	–
CC(C)(SCc1ccccc1)[C@H](N)C(=O)O	-0.254% (inactive)	–
CC(C)CCC[C@@H](C)[C@@H]1CC[C@@H]2[C@H]3CC[C@H]4C[C@@H](N)CC[C@@]4(C)[C@@H]3CC[C@]21C	1.73% (inactive)	–
Cc1cc(C)c2c(SCc3ccc(Cl)cc3Cl)nc(N)nc2n1	22.6% (inactive)	–
O=C(O)CSc1ccccc1C(=O)O	12.6% (inactive)	–
Nc1cc(S(=O)(=O)O)cc2ccc(S(=O)(=O)O)cc12	0.692% (inactive)	–
COc1ccc(-c2nc(N)c3ncn([C@H]4O[C@@H](CO)[C@@H](O)[C@@H]4O)c3n2)cc1	-2.21% (inactive)	–
COc1ccc2nc3cc(Cl)ccc3c(Nc3ccc(O)c(CN4CCN(C)CC4)c3)c2c1	-4.65% (inactive)	–
CN(C)Cc1cc(O)c(O)c(CN(C)C)c1	2.81% (inactive)	–
Oc1ccc(Cl)cc1C=Nc1cnc2ccccc2c1	-7.86% (inactive)	–
O=C(O)CCNc1ncnc2nc[nH]c12	6.71% (inactive)	–
CN(C)CCSCCO	-5.29% (inactive)	–
OC[C@@H]1O[C@@H](n2cnc3c(NC4CCCCC4)ncnc32)[C@@H](O)[C@H]1O	6.99% (inactive)	–
C=CC[C@@H](C(=O)O)c1ccccc1	11.9% (inactive)	–
C[C@@H]1C[C@@H]2[C@H]3CCC4=CC(=O)C=C[C@]4(C)[C@]3(Cl)[C@@H](O)C[C@@]2(C)[C@@]1(O)C(=O)CO	15% (inactive)	–
C=C(C)COc1ccc2c(c1)CCC1C2CC[C@]2(C)C(=O)/C(=N/O)CC12 (stereo not given in full)	-1.12% (inactive)	–
Oc1ccc([C@@H]2CNCCc3c2cc(O)c(O)c3Cl)cc1	–	inactive
